PubChem BioAssay AID779 (Sanford-Burnham Center for Chemical Genomics, 2007)
A number with no mark means an inactive call. The rule behind the calls is not given here.

Experiment: placental alkaline phosphatase inhibitors, dose response, counter-screen, biochemical, colorimetric (AID 779)
Conditions: PLAP counter-screen, colorimetric OD read-out

Compound	IC50 [µM]
Cc1ccc(S(=O)(=O)/C(C#N)=C/c2c(N3CCOCC3)nc3ccccn3c2=O)cc1	> 50
CC1(C)CCCN(C(=O)c2coc(=O)c(Br)c2)C1	> 50
CN(C)c1ccc(/C=C/C(=O)c2cccc(Br)c2)cc1	> 50
CCCSC1=N/C(=C\C=C\c2ccco2)C(=O)S1	> 50
O=C(Nc1cccc2ccccc12)/C(=C/c1ccc([N+](=O)[O-])cc1)NC(=O)c1ccccc1	> 50
CCOc1ccc(/C=C/C2=Cc3c(sc(NC(=O)CSc4n[nH]c(N)n4)c3C#N)C(C)(C)C2)cc1	> 50
Cc1occc1-c1nnc(SCC(=O)Nc2ccccc2-c2ccccc2)n1C	> 50
O=C1CCCC2=C1C(c1ccco1)Nc1ccc3ccccc3c12 (stereo unspecified)	> 50
CCCn1nc(-c2ccccc2)c2nc3ccccc3nc21	> 50
c1ccc(-c2cn3nc(-c4ccccc4)c(-c4ccccc4)nc3n2)cc1	> 50
Cc1ccc2cc(/C=C3\N=C(c4ccccc4)OC3=O)c(N3CCOCC3)nc2c1	> 50
Nc1ccc(Br)c2c1C(=O)c1ccccc1C2=O	> 50
C=CCOC(=O)c1cc(-c2ccc(/C=C3\C(=O)NC(=O)C(C#N)=C3C)o2)ccc1Cl	> 50
CCc1cccc2c(C(=O)CSc3nnc(-c4ccoc4C)n3C)c[nH]c12	> 50
CCC(C)COC(=O)C(C#N)c1nc2ccccc2nc1N1CCCCC1 (stereo unspecified)	> 50
Cc1cc(C)n(CNc2nc(C(F)(F)F)cs2)n1	> 50

Compound	IC50 [µM]
O=C(NCc1ccccc1)c1ccc2nc(-c3ccco3)c(-c3ccco3)nc2c1	> 50
CCOC(=O)c1c(NC(=S)Nc2ccccc2)sc2c1CCN(CCc1ccccc1)C2	> 50
CC(C)C(C(=O)O)N1C(=O)/C(=C/C=C/c2ccco2)SC1=S (stereo unspecified)	> 50
N#CC(c1nc2ccccc2nc1N1CCCC1)S(=O)(=O)c1cccs1 (stereo unspecified)	> 50
O=C(NCCc1ccccc1)c1ccc2nc(-c3ccco3)c(-c3ccco3)nc2c1	> 50
CC(C(=O)O)N1C(=O)/C(=C/C=C/c2ccco2)SC1=S (stereo unspecified)	> 50
Cc1c(NC(=S)N/N=C/c2cccc(O)c2)c(=O)n(-c2ccccc2)n1C	> 50
CSc1nc(SCCO)c2sc3nc(-c4ccco4)c4c(c3c2n1)CC(C)(C)OC4	> 50
CCOC(=O)c1c(NC(C)=O)sc2c1CCC(C=O)=C2Sc1ccccc1	> 50
Cn1cc([N+](=O)[O-])c(C(=O)Nc2ccc3c(c2)OCCO3)n1	> 50
Cc1ccc(-n2c(C)nc3oc4ccccc4c(=O)c3c2=O)cc1	> 50
COc1ccc(S(=O)(=O)Nc2cc(Sc3ncn[nH]3)c(O)c3ccccc23)cc1	> 50
Cc1ccc(C)c(N(CC(=O)N/N=C/c2ccc(-c3ccc([N+](=O)[O-])cc3)o2)S(=O)(=O)c2ccccc2)c1	> 50
CCCCN(CCCC)C1=Nc2ccccc2N/C1=C(/C#N)C(=O)OCC	> 50
COc1ccc(OC)c(NC(=O)CSc2nc3ccccc3cc2Cc2ccccc2)c1	> 50
